Molecules are shown by their SMILES. Among all 96,000 compounds or so, about 19,000 (20%) were called active. The list is a sample of the results. A number with no mark means an inactive call.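 How the source made its calls: active means blocking of liver enzyme CYP2C9 beyond about 50% at 5 µM (limit read from the data); inactive means the rest.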

Sequence of Cytochrome P450 2C9 (Homo sapiens) (P11712 whole entry, looked up): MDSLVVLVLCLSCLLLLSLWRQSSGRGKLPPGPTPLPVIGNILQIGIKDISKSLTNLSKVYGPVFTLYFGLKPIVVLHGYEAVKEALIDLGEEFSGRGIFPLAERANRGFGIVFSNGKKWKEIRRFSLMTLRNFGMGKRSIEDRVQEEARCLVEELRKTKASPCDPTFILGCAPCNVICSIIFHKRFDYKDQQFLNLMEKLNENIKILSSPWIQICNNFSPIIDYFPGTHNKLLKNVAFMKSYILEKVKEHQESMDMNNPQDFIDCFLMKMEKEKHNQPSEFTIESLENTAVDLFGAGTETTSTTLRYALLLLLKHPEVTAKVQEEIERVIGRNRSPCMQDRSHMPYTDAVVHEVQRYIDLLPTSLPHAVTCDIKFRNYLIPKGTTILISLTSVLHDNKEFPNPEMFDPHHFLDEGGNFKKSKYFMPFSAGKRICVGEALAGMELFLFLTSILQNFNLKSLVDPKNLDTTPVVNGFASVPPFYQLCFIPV

This assay concerns the target Cytochrome P450 2C9 (Homo sapiens) (UniProt P11712). Briefly: blockers of cytochrome P450 2C9 activity – biochemical, luminescence, ADME assay, primary screen (AID 777). Particulars: CYP2C9 Supersomes, luciferin-H conversion, at 5 µM, hits give high values.
Consider `CCCn1c(SCC(=O)Nc2c(C)cccc2C)nnc1C(C)C`, for which the inhibition is 4.1%.

For `Fc1ccc(CNc2nc3ccccc3n3nnnc23)cc1`, the inhibition is 11.6%.

Regarding `Cc1ccc(S(=O)(=O)Nc2ccccc2CNc2c(C)n(C)n(-c3ccccc3)c2=O)cc1`, the inhibition is 83.9% (active).

For the molecule `Cc1cnc(NC(=O)C2CCCC2)s1`, the inhibition is 10.7%.

With `Cc1cc(NC(=O)c2cnn3cccnc23)n(-c2ccccc2)n1`, the inhibition was 32%.

On to `CCOC(=O)c1ccc(N2C(=O)CC(N3CC(C)OC(C)C3)C2=O)cc1` (stereo not drawn), for which the inhibition was 5.1%.

`CSc1cccc(NC(=O)CSc2ccccc2)c1`: the inhibition was 73.2% (active).

Take `COc1ccc2c3c(c(=O)oc2c1OCC(=O)C(C)(C)C)CCCC3`: the inhibition is 25.4%.

As to `Cc1cccc(N2CCN(C(=O)C3CCN(S(=O)(=O)c4cnc[nH]4)CC3)CC2)c1C`, the inhibition was 30.4%.

Consider `CCOC(=O)CSc1nnc(-c2ccco2)n1C`, for which the inhibition is -20.3%.

Consider `COc1ccc(-n2cnc3cc(NCc4ccco4)ccc32)cc1`, for which the inhibition was 32.8%.

With `CCOc1ccc(OCC)c(-c2c(=O)n(OCc3ccc(Cl)cc3)c3ccccc3[n+]2[O-])c1`, the inhibition is 49.9%.

Regarding `O=C(COc1ccc(Br)cc1F)NC1CCN(Cc2ccccc2)CC1`, the inhibition is 28.8%.

As for `Cc1ccc(S(=O)(=O)c2ccc(Oc3ccccc3)cc2)cc1`, the inhibition was -5.1%.

With `O=c1c2ccccc2nnn1CSc1nnnn1-c1ccccc1`, the inhibition is -35.7%.

In the case of `Cc1cc(C)c2c(-n3cccc3)c(NC(=O)OCc3ccccc3)sc2n1`, the inhibition was 13.2%.

Consider `COc1c(C)cccc1C(=O)Nc1cc(Cl)ccc1N1CCOCC1`, for which the inhibition was 26.5%.

Consider `Cc1cc(C)c2c3c(sc2n1)C(c1ccccc1)C(C#N)=C(N)O3` (stereo not drawn), for which the inhibition was 11%.

Turning to `CC(=O)N1CSCC1C(=O)O` (stereo not drawn), the inhibition was 6.7%.

Turning to `Oc1ccccc1/C=N/n1c(-c2cccs2)n[nH]c1=S`, the inhibition was 0.5%.

As for `CCC(=O)Nc1ccc(C(=O)CSc2nnc(CNc3ccc(Cl)cc3)o2)cc1OC`, the inhibition is -44.6%.

Consider `O=C(OCN1C(=O)c2ccccc2C1=O)/C(=C\c1ccco1)NC(=O)c1ccccc1`, for which the inhibition is 14%.

Turning to `N#Cc1c2c(c(N3CCN(CCO)CC3)n3c1nc1ccccc13)CCCC2`, the inhibition is 58.2% (active).

Regarding `Cc1ccn2cc(C(=O)NC3CCN(Cc4ccccc4)CC3)nc2c1`, the inhibition is 16.4%.

Consider `COc1ccccc1NC(=O)CN1CCN(S(=O)(=O)c2ccc(Br)cc2)CC1`, for which the inhibition was -0.8%.

Regarding `CCC(=O)Nc1ccc2c(c1)nc(CCN1CCN(C)CC1)n2C`, the inhibition was 0.1%.

As for `N#C/C(=C(/O)Cc1cccc2ccccc12)c1nc2ccccc2s1`, the inhibition is 76.6% (active).

For the molecule `O=C(NC(c1ccccc1)c1ccccc1)N1CCN(CCO)CC1`, the inhibition was 4%.

For the molecule `CCOC(=O)c1ccc(NC(=O)Cn2nnc(-c3ccc(C)cc3)n2)cc1`, the inhibition was 32%.

For `O=c1cc(CN2CCN(c3cccc(Cl)c3)CC2)c2cc3c(cc2o1)CCCC3`, the inhibition is 58.6% (active).

`COc1ccc(CCNC(=O)c2cc(-c3ccc4c(c3)OCO4)on2)cc1OC`: the inhibition is 6.7%.

For `COc1ccc(-n2ncc3c(N4CCc5ccccc54)ncnc32)cc1`, the inhibition was -29.5%.

For the molecule `COc1ccc(/C=C(/NC(=O)c2ccc(C)cc2)c2nc3ccccc3[nH]2)cc1OC`, the inhibition was 69.5% (active).

In the case of `CCc1nnc(NC(=O)CSc2nnc(COc3ccc(C#N)cc3)n2-c2ccccc2)s1`, the inhibition was 30.3%.

Turning to `COC(=O)CN(c1cccc(C(C)=O)c1)S(C)(=O)=O`, the inhibition is 40.7%.

Take `CCN(CC)C(=O)CN(c1cccc(OC)c1)S(=O)(=O)c1ccc(C)cc1`: the inhibition is 94% (active).

For `CCc1ccc(CNC(=O)C2CC(=O)N(CCc3ccc(C)cc3)C2)cc1` (stereo not drawn), the inhibition is 54.1% (active).

For the molecule `Cc1nc(N2CCOCC2)nc2c1CCCC2`, the inhibition was -1.5%.

As for `COC(=O)c1ccc(C2CC(=O)Nc3cc(OC)c(OC)cc32)cc1` (stereo not drawn), the inhibition is 30.2%.

Consider `Cc1cc(C(=O)N2CCN(c3ccccn3)CC2)c(C)o1`, for which the inhibition was 12.4%.

With `CCC(=O)Nc1ccccc1N1CCN(S(C)(=O)=O)CC1`, the inhibition is -0.9%.

On to `Cn1c(=O)c(=O)n(C)c2cc(S(=O)(=O)NCCc3ccccc3)ccc21`, for which the inhibition is 23.4%.

Consider `CCCC(C(=O)n1nc(C)cc1C)C(NS(=O)(=O)c1ccc(C)cc1)c1ccccc1` (stereo not drawn), for which the inhibition was -1.9%.

Regarding `COc1ccccc1CNC(=O)C1CCN(S(C)(=O)=O)CC1`, the inhibition was -17.1%.

On to `CCCCN(C)C(=O)c1ccc2c(c1)N(CC)C(=O)c1ccccc1S2(=O)=O`, for which the inhibition is 72.4% (active).

As to `COc1ccc(-c2cc(C3CCN(c4ncccc4[N+](=O)[O-])CC3)[nH]n2)cc1`, the inhibition is 97.2% (active).

`CCCCOc1ccc(CSC(=N)N)cc1[N+](=O)[O-]`: the inhibition was 20%.

For the molecule `O=C(NCc1cccnc1)c1cccnc1Sc1ccc(Cl)cc1`, the inhibition is 39.9%.

For `CCOC(=O)c1sc(=S)n2c1[nH]c(=O)c1ccc(C(=O)OC)cc12`, the inhibition is 42.1%.

In the case of `Cn1c(SCc2nc3ccccc3s2)nnc1-c1ccc2c(c1)OCO2`, the inhibition is 8.2%.

Turning to `CCOC(=O)C1CCN(C(=O)Cc2c(C(=O)O)[nH]c3ccccc23)CC1`, the inhibition was 5.4%.

For the molecule `O=C(c1cn(-c2ccccc2)nc1-c1cccnc1)N1CCCCC1`, the inhibition is 52.5% (active).

As to `CN1CCc2c(sc3c2c(NCc2ccco2)nc2nnnn23)C1`, the inhibition is 45.7%.

With `COc1cc(C(=S)N2CCOCC2)cc(OC)c1OC(=O)c1cc([N+](=O)[O-])cc([N+](=O)[O-])c1`, the inhibition was -5%.

In the case of `CCOC(=O)C1Sc2[nH]c(=O)sc2C(c2ccc(Cl)cc2)C1C(=O)OCC` (stereo not drawn), the inhibition is 5.6%.

On to `CCNc1nc(N)nc(-c2cc(Cl)ccc2OC)n1`, for which the inhibition is -0.8%.

Turning to `CC(=NCc1ccco1)c1c(C(F)(F)F)[nH]n(-c2nc3ccccc3s2)c1=O`, the inhibition was 64.2% (active).

Consider `O=C(Nc1ccc(S(=O)(=O)N2CCCC2)cc1Cl)C1=COCCO1`, for which the inhibition is 19.8%.

As for `CCc1nc2ccccc2n(CCOCCOCCn2c(=O)c(CC)nc3ccccc32)c1=O`, the inhibition was 24.5%.

Turning to `COc1ccc(C2=Nc3cc(C)ccc3OC2)cc1`, the inhibition was 19.1%.

On to `CCCCN(CC)CCNC(=O)c1[nH]c(C)c(C(C)=O)c1C`, for which the inhibition is -14.6%.

As for `Cc1c(C(=O)CN2CCOCC2)[nH]c2ccccc12`, the inhibition was -15.8%.

As to `O=C(OCc1cc2ccccc2[nH]c1=O)c1cccnc1`, the inhibition is 12.7%.

For `CC1=C(C)CC2C(=O)N(c3cccc4ccccc34)C(=O)C2C1` (stereo not drawn), the inhibition was 72.9% (active).

Take `Cc1ccc(-c2cc(C(=O)N/N=C/C=C/c3ccco3)c3ccccc3n2)cc1C`: the inhibition was 34%.

`CCCCc1nccn1CCn1ccnc1CCCC`: the inhibition is -10.5%.

Consider `CCOC(=O)c1c(CN2CCOCC2)n(-c2ccccc2)c2ccc(O)cc12`, for which the inhibition is 38.1%.

In the case of `CCOC(=O)c1ccc(-c2ccc(C(=O)Nc3cccnc3)o2)cc1`, the inhibition was 14.6%.

Regarding `CCOc1ccc(CN(Cc2ccco2)C(c2cccs2)c2nnnn2C(C)(C)C)cc1` (stereo not drawn), the inhibition is 77.2% (active).

Consider `CC1Cc2ccccc2N1C(=O)CSc1nnc(-c2ccc(S(=O)(=O)N3CCCCC3)cc2)o1` (stereo not drawn), for which the inhibition was 31.7%.

Take `CCOC(=O)c1ccc(COC(=O)c2cc(=O)[nH]c3ccccc23)o1`: the inhibition was -27.9%.

Consider `CC(OC(=O)CN1C(=O)C2CCCCC2C1=O)C(=O)Nc1ncc(Cl)cc1Cl` (stereo not drawn), for which the inhibition is -1.7%.

With `COC(=O)c1ccc(NC(=O)C(C)N2C(=O)c3ccccc3C2=O)cc1` (stereo not drawn), the inhibition was 26.7%.

For `Cc1nn(C)cc1/C=C1\CCC/C(=C\c2cn(C)nc2C)C1=O`, the inhibition is -46.5%.

As to `COc1ccc(Cl)cc1S(=O)(=O)N1CCN(CC(=O)C(C)(C)C)CC1`, the inhibition is -142%.

Regarding `COC(=O)CN(C(=S)Nc1ccc(Cl)cc1)C1CC(=O)N(c2ccc(OC)cc2)C1=O` (stereo not drawn), the inhibition is 43.6%.

Regarding `COc1ccc(C2C(C#N)=C(/N=C/N3CCOCC3)OC3=C2C(=O)CC(C)(C)C3)cc1OC` (stereo not drawn), the inhibition is 69% (active).

As to `CCCCOc1ccc(NC(=O)CSCC(=O)OCC)cc1`, the inhibition is 0.4%.

As for `Cc1occc1C(=O)Nc1cccc(Cn2cccn2)c1`, the inhibition is 51.4% (active).

Consider `O=C(CSc1nnc(-c2ccc(NS(=O)(=O)c3ccccc3)cc2)o1)NCC1CCCO1` (stereo not drawn), for which the inhibition was 92.2% (active).

As to `CCCSc1nc2c(c(=O)[nH]c(=O)n2C)n1CCc1ccccc1`, the inhibition is 14.6%.

`COc1cccc(-c2nc3cc(C)ccc3o2)c1`: the inhibition was 53.3% (active).

Take `CCCOC(=O)Nc1ccccc1C(N)=O`: the inhibition was -7.2%.

For `Cc1ccc(-n2ccc(=O)c(C(=O)O)n2)cc1`, the inhibition was 54% (active).

On to `Cc1cc(=O)oc2ccc(OCC(=O)O)cc12`, for which the inhibition was 11.6%.

Turning to `CCc1ccccc1N(CC(=O)NCCSCc1ccco1)S(C)(=O)=O`, the inhibition was 25.8%.

Regarding `COc1cc2c(cc1OC)C(C(=O)NCc1ccco1)C1c3ccccc3CCN1C2=O` (stereo not drawn), the inhibition was 42%.

Turning to `O=C(CSCc1c(Cl)cccc1Cl)NN1C(=O)c2ccccc2C1=O`, the inhibition was 34.3%.

As to `CCOC(=O)/C(C#N)=C/c1ccc(OCC(=O)Nc2ccccc2)c(OC)c1`, the inhibition was 14.7%.

Take `Nc1nc2n(n1)C(c1ccco1)CC(c1ccc(Cl)c(Cl)c1)N2` (stereo not drawn): the inhibition is 50% (active).

As to `COc1cc(-n2c(C)nc3cc(C(=O)NCc4ccco4)ccc32)cc(OC)c1OC`, the inhibition was 8.4%.

Take `COC(=O)c1sccc1NC(=O)c1csc2c1CCCC2`: the inhibition is 13.7%.

For the molecule `COC(=O)C1=C(C)N=C2SC(C)C(=O)N2C1/C=C/c1ccccc1` (stereo not drawn), the inhibition is 48.6%.

As to `C=CCn1c(SCc2cc(C(=O)OC)c(C)o2)nnc1-c1ccncc1`, the inhibition is 57.4% (active).

With `Cc1ccc(C)c(NC(=O)c2ccc(OC(=O)c3ccco3)cc2)c1`, the inhibition is -24%.

Turning to `CC(=O)N(Cc1cccs1)C1CCOC(C)(C)C1` (stereo not drawn), the inhibition was 9.1%.

With `Cc1ccccc1OCC(=O)Nc1ccc(N2CCN(C(=O)C(C)C)CC2)c(Cl)c1`, the inhibition was 68.8% (active).

For the molecule `Cc1noc(C)c1CSc1nnc2ccc3ccccc3n12`, the inhibition was 4.4%.

These data come from PubChem BioAssay AID777 (Sanford-Burnham Center for Chemical Genomics, 2007).
